Measured values reported in PubChem BioAssay (Tox21).
Records with an inconclusive call do not appear. The source holds several records for some structures; these can differ, active in one and inactive in another. The source made the active and inactive calls. Unless noted, calls follow the shape of the full dose curve.

Tests used:
[1] = Nuclear factor erythroid 2-related factor 2/antioxidant responsive element (Nrf2/ARE) small molecule agonists: qHTS cell viability counter screen in human keratinocytes (AID 1919968; active = well fitted curve in the direction sought with a large enough effect in the repeat runs; an effect the other way counts as inactive or inconclusive; also: nearly all actives have a fitted effect of over 55% in size; also: potency is read from the fitted curve at half-maximal effect)
Summary of the method: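 Cytotoxicity was multiplexed with the Nrf2/ARE luciferase assay in the same wells. Stably transfected HaCaT keratinocytes were treated with test compounds for 23 h at 37 C. Cell viability was then measured by CellTiter-Fluor fluorescence.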

[2] = biological target: Gonadotropin-releasing hormone receptor (Homo sapiens) (UniProt P30968); test: Human gonadotropin-releasing hormone receptor (GnRHR) small molecule agonists, calcium flux assay in GnRHR-HEK293 cells (AID 1920063); also: nearly all actives have a fitted effect of over 35% in size
Summary of the method: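 Agonist activity was measured as intracellular calcium flux in HEK293 cells engineered to stably express human GnRHR. After dye loading for 1 hour at 37 C, compounds in DMSO were added and fluorescence was followed for 3 minutes.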

[3] = biological target: KiSS-1 receptor (Homo sapiens) (UniProt Q969F8); test: Human kisspeptin (KISS1R) small molecule agonists, calcium flux assay in KISS1R-HEK293 cells (AID 1920064; active = well fitted curve in the direction sought with a large enough effect in the repeat runs; an effect the other way counts as inactive or inconclusive)
Summary of the method: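 Agonist activity is monitored as intracellular calcium rise in engineered HEK293 cells carrying human KISS1R. Cells are dye-loaded for 1 h at 37 C before compound addition, and fluorescence is recorded for 3 min.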

[4] = G protein-coupled receptor (GPCR) small molecule agonists, calcium flux assay: HEK293 wild type cell line counter screen (AID 1920065)
Summary of the method: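 Seed cells, incubate 18 h (37 C, 5% CO2); add calcium dye, 1 h at 37 C; pin-transfer compounds, ATP control or DMSO; read fluorescence 480/540 nm each second for 3 min.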

[5] = p53 small molecule agonists, cell-based qHTS assay with human liver microsomes: qHTS cell viability counter screen (AID 1963579); also: nearly all actives have a fitted effect of over 45% in size; also: potency is read from the fitted curve at half-maximal effect
Summary of the method: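 Luminescent CellTiter-Glo read-out, 30 min at room temperature, gauged cytotoxicity in p53RE-bla cells exposed 16 h at 37 C to DMSO-dissolved compounds with metabolic activation by human liver microsomes and NADPH, each 0.5 mg/mL final.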

[6] = p53 small molecule agonists, cell-based qHTS assay with rat liver microsomes: qHTS cell viability counter screen (AID 1963580); also: nearly all actives have a fitted effect of over 45% in size
Summary of the method: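 After the beta-lactamase ratio was read, CellTiter-Glo was added to the same wells and luminescence measured at 30 min; cells had been treated 16 h at 37 C with compounds, rat liver microsomes and NADPH (0.5 mg/mL final each).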

[7] = biological target: 5-hydroxytryptamine receptor 2A (Homo sapiens) (UniProt P28223); test: 5-hydroxytryptamine receptor 2A (HTR2A) small molecule agonists, cell-based qHTS assay (AID 1963587); also: nearly all actives have a fitted effect of over 30% in size
Summary of the method: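 CHO cells stably expressing human HTR2A, plated 18 h, loaded with calcium dye 1 h at 37 C. Agonist mode: compounds added and intracellular calcium fluorescence recorded kinetically for 2 min at 1 sec intervals.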

[8] = biological target: Muscarinic acetylcholine receptor M1 (Homo sapiens) (UniProt P11229); test: Cholinergic receptor muscarinic 1 (CHRM1) small molecule agonists, cell-based qHTS assay (AID 1963589); also: nearly all actives have a fitted effect of over 35% in size
Summary of the method: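 Cells were plated and incubated 18 h at 37 C/5% CO2, loaded with calcium dye for 1 h at 37 C, then treated with compounds in DMSO. Fluorescence was recorded kinetically at 1 sec intervals.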

[9] = cAMP Responsive Elements (CRE) small molecule agonists, cell-based qHTS assay (AID 1963590)
Summary of the method: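 Cells carrying a CRE-driven beta-lactamase reporter (HEK 293T) are seeded, incubated overnight (18 h), and treated with test compounds for 3 h at 37 C; reporter activity is then detected with a FRET substrate after 2 h at room temperature.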

[10] = cAMP Responsive Elements (CRE) small molecule antagonists, cell-based qHTS assay (AID 1963591; active = well fitted inhibition curve with a large enough effect in the signal ratio in the repeat runs, not every such curve was filed as active; the % refers to the signal ratio)
Summary of the method: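 Cells (CRE-bla HEK 293T, DMEM with 10% dialyzed FBS and 25 mM HEPES) are seeded and incubated 18 h. Compounds are added with NKH477 agonist at 0.25 uM final for 3 h, then FRET substrate for 2 h.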

[11] = biological target: Beta-2 adrenergic receptor (Homo sapiens) (UniProt P07550); test: Adrenergic beta2 receptor (ADRB2) small molecule antagonists, cell-based qHTS assay (AID 1963592); also: series mostly up to about 92 µM; nearly all actives have a fitted effect of over 50% in size
Summary of the method: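 Assay format: CHO-ADRB2 cells, 18-20hr seeding at 37C/5% CO2, then compound plus 1nM isoproterenol agonist mix for 0.5hr RT. Homogeneous time-resolved fluorescence cAMP detection after 1hr, expressed as 665/615 nm ratio.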

[12] = biological target: Beta-2 adrenergic receptor (Homo sapiens) (UniProt P07550); test: Adrenergic beta2 receptor (ADRB2) small molecule agonists, cell-based qHTS assay (AID 1963593);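 also: CHO cells stably overexpressing human ADRB2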
Summary of the method: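 CHO cells stably over-expressing ADRB2 were plated overnight at 37C, then dosed with compounds plus a stimulation mix containing 100uM IBMX and 25uM Ro-20-1724 for 0.5hr at room temperature. cAMP was measured by HTRF competition, 1hr.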

[13] = biological target: D(2) dopamine receptor (Homo sapiens) (UniProt P14416); test: Dopamine D2 receptor (DRD2) small molecule agonists, cell-based qHTS assay (AID 1963594); also: nearly all actives have a fitted effect of over 35% in size
Summary of the method: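 HEK293 cells stably expressing human DRD2, pre-treated with PDE inhibitor Ro20-1724 (0.1 mM final) and compound 10 min at room temperature, then stimulated with NKH477 (200nM […]) for 30 min. cAMP read by HTRF (665/620 nm).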

[14] = biological target: D(2) dopamine receptor (Homo sapiens) (UniProt P14416); test: Dopamine D2 receptor (DRD2) small molecule antagonists, cell-based qHTS assay (AID 1963595; active = well fitted inhibition curve with a large enough effect in the signal ratio in the repeat runs, with a control signal flat; the % refers to the signal ratio)
Summary of the method: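 HEK293 cells stably expressing DRD2 were preincubated with 0.1 mM Ro20-1724, then with compound for 10 min at room temperature. Cells were stimulated with 200 nM NKH477 plus 12 nM quinpirole for 30 min, and cAMP was read by HTRF.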

[15] = biological target: 5-hydroxytryptamine receptor 2A (Homo sapiens) (UniProt P28223); test: 5-hydroxytryptamine receptor 2A (HTR2A) small molecule antagonists, cell-based qHTS assay (AID 1963586); also: nearly all actives have a fitted effect of over 45% in size
Summary of the method: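 CHO cells stably expressing human HTR2A were plated for 18 h at 37 C, then loaded with calcium dye for 1 h. Compounds were preincubated 5 min at room temperature before DOI (4 nM solution) was added. Kinetic fluorescence was read for 3 min.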

[16] = biological target: Muscarinic acetylcholine receptor M1 (Homo sapiens) (UniProt P11229); test: Cholinergic receptor muscarinic 1 (CHRM1) small molecule antagonists, cell-based qHTS assay (AID 1963588); also: nearly all actives have a fitted effect of over 40% in size
Summary of the method: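 Compounds were tested at 15 concentrations in three independent runs. Dye-loaded CHRM1-CHO cells were exposed 5 min at room temperature before stimulation by acetylcholine added at 50nM. Intracellular calcium was read kinetically on FDSS for 3 min.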

[17] = p53 small molecule agonists, cell-based qHTS assay: qHTS cell viability counter screen (AID 1963581); also: nearly all actives have a fitted effect of over 45% in size; also: potency is read from the fitted curve at half-maximal effect
Summary of the method: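 Viability was counter-screened in parallel with the p53 agonist reporter by measuring intracellular ATP luminescence in the same HCT-116 p53RE-bla wells after 16 h compound treatment at 37 C.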

Measured: Potency

Chain of Muscarinic acetylcholine receptor M1 (Homo sapiens) (P11229 whole entry, looked up): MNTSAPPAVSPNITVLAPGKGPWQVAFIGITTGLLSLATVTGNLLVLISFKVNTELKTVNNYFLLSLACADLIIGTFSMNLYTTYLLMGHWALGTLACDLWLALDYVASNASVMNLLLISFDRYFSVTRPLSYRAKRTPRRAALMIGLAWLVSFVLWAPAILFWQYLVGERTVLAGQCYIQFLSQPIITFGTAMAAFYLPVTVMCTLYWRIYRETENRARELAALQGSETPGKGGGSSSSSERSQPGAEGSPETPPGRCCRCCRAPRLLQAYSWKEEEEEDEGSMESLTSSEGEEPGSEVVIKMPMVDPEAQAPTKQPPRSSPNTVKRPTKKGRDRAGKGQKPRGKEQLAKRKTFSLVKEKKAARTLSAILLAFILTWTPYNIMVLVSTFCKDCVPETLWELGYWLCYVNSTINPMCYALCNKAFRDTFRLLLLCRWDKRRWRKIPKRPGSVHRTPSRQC
Chain of D(2) dopamine receptor (Homo sapiens) (P14416 whole entry, looked up): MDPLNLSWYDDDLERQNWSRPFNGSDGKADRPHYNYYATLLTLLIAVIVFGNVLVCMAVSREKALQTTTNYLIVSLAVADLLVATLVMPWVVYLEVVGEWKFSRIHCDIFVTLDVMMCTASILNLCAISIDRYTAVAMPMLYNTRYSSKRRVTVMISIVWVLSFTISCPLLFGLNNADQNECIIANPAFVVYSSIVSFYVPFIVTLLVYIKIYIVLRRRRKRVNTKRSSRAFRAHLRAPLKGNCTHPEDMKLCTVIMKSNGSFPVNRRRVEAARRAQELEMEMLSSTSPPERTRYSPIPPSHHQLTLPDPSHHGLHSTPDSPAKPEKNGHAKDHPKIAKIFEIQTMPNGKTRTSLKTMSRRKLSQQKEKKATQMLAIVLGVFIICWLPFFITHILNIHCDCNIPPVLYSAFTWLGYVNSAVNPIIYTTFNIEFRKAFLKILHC
Chain of KiSS-1 receptor (Homo sapiens) (Q969F8 whole entry, looked up): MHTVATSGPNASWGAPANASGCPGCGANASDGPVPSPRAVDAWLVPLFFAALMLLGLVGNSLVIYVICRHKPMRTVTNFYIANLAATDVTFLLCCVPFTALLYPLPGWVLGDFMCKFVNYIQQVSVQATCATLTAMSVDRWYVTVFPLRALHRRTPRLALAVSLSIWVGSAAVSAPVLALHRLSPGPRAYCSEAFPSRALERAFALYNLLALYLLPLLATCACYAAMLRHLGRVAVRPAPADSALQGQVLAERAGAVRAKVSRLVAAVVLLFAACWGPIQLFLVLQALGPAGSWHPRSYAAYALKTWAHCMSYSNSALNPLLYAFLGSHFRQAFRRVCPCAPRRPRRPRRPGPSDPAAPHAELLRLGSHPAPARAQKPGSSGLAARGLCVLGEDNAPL
Chain of 5-hydroxytryptamine receptor 2A (Homo sapiens) (P28223 whole entry, looked up): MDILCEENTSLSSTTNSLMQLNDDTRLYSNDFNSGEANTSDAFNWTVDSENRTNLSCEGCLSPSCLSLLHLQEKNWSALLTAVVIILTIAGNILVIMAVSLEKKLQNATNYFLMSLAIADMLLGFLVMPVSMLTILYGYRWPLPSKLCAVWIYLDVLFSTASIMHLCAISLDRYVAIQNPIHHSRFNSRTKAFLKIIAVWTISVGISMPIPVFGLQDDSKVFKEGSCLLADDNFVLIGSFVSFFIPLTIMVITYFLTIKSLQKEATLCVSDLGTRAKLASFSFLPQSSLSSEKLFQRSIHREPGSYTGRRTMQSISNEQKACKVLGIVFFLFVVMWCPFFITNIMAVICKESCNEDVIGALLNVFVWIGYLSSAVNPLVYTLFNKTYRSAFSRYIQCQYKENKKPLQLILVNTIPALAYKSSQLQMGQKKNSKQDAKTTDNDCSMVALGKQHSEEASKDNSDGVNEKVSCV
Chain of Gonadotropin-releasing hormone receptor (Homo sapiens) (P30968 whole entry, looked up): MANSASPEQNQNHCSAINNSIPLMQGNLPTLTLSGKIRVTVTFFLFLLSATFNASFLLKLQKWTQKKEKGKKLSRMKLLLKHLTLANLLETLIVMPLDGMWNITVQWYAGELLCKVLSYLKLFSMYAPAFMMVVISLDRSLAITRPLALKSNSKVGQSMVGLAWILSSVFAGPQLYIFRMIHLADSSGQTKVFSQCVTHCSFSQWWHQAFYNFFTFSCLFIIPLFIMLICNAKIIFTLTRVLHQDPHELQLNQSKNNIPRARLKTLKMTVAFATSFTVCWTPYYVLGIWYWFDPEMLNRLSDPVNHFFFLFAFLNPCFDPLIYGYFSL
Chain of Beta-2 adrenergic receptor (Homo sapiens) (P07550 whole entry, looked up): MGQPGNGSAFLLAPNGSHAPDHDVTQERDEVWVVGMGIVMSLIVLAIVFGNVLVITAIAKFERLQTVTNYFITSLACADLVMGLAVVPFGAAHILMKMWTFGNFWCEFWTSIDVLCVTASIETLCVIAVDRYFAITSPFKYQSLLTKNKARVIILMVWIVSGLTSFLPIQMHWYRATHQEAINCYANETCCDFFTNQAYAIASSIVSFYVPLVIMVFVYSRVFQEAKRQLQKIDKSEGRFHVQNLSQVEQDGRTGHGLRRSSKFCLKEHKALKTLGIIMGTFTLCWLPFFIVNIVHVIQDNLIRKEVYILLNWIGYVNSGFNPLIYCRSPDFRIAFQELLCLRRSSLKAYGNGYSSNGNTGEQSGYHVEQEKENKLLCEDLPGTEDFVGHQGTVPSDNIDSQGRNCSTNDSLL

CN(C)CC[C@@H](c1ccc(Br)cc1)c1ccccn1
inactive: [1] | [2] | [3] | [4] | [5] | [6] | [7] | [8] | [9] | [10] | [11] | [12] | [13] | [14]

CCCCCCCCCC[N+](C)(CCCCCCCCCC)CCC[Si](OC)(OC)OC
inactive: [2] | [3] | [4] | [15] | [7] | [16] | [8] | [11] | [13]
active: [1] 21.7 µM | [5] 36.3 µM

C/C=C/C=N/NC(=O)c1ccncc1
inactive: [1] | [2] | [3] | [4] | [5] | [17] | [15] | [7] | [16] | [8] | [11] | [14]

CCC(CC)Nc1ccc(C)c(C)c1
inactive: [1] | [2] | [3] | [4] | [6] | [17] | [15] | [7] | [16] | [8] | [9] | [11] | [13] | [14]

O=C(O)c1ccc(S(=O)(=O)O)cc1C(=O)O
inactive: [1] | [2] | [3] | [4] | [5] | [6] | [17] | [7] | [16] | [8] | [9] | [10] | [11] | [12] | [13] | [14]

Oc1ccccc1F
inactive: [1] | [2] | [3] | [4] | [5] | [6] | [17] | [15] | [16] | [8] | [9] | [10] | [11] | [13] | [14]

CCCCCCCC#N
active: [5] 32.4 µM
inactive: [1] | [2] | [3] | [4] | [17] | [15] | [7] | [16] | [8] | [9] | [11] | [12] | [13] | [14]

Oc1cccc(Nc2ccccc2)c1
inactive: [1] | [2] | [3] | [4] | [5] | [6] | [17] | [7] | [16] | [9] | [10] | [13] | [14]

CCCCOCCOCCOCc1cc2c(cc1CCC)OCO2
41.3 µM (active) and inactive: [17]
inactive: [1] | [2] | [3] | [4] | [5] | [6] | [7] | [16] | [11] | [12] | [14]
